The results in this text go back to PubChem BioAssay.

Potency and affinity values are given separately. Calls of active or inactive are those of the source.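 How the source made its calls: active means earlier screen potentiator hit that boosts the TRPC4 ion channel at some dose, with a dose response; inactive means no potentiation, no dose response, or not a prior hit.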

In this assay the target is Short transient receptor potential channel 4 (Mus musculus) (UniProt Q9QUQ5). Nature of the assay: potentiation of DAMGO-evoked TRPC4 calcium signal – cell-based, HEK293 TRPC4/mu-opioid, Fluo-4 calcium, EC20 DAMGO, dose response (AID 434941).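 Further: calcium entry triggered by an EC20 dose of DAMGO at the co-expressed mu-opioid receptor.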 The conditions noted are these: HEK293 TRPC4/mu-opioid cells, Fluo-4 calcium fluorescence; series mostly up to 20 µM; potentiation ratio: at the top concentration.
Chain of Short transient receptor potential channel 4 (Mus musculus) (Q9QUQ5 whole entry, looked up): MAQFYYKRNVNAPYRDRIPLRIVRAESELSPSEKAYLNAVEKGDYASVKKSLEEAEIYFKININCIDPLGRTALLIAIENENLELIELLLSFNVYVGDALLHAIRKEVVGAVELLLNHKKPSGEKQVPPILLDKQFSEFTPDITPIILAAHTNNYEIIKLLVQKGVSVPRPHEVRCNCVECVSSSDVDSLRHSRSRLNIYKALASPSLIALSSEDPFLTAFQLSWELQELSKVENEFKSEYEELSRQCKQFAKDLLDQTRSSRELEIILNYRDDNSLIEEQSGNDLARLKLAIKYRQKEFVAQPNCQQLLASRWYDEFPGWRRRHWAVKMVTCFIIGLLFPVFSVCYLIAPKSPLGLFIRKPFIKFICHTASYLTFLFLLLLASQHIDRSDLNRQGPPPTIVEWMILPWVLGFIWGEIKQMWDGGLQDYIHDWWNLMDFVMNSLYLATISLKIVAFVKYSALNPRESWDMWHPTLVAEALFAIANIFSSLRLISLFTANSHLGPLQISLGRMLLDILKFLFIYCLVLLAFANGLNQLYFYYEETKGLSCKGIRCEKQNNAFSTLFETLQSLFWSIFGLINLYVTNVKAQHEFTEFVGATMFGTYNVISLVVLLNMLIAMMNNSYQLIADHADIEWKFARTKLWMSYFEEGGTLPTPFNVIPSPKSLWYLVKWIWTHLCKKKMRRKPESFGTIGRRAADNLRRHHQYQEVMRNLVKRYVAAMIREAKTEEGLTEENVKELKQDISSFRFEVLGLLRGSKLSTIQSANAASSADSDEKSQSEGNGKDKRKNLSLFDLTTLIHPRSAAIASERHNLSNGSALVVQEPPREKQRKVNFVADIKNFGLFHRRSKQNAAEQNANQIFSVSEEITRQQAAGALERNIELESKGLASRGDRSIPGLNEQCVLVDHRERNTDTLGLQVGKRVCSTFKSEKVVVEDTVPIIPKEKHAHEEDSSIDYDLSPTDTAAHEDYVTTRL
Regarding `Cc1cc(N2CCCCC2)nc(NCc2ccccc2)n1`, the “potentiation ratio” value was -13.3 (inactive).
For the compound `COCCNC(=O)/C(C#N)=C/c1cc(C(C)C)c(OC)cc1C`, the “potentiation ratio” value is 3.11 (inactive).
For the compound `CCN1CCN(c2ccc(S(=O)(=O)N3CCCCC3)cc2NC(=O)COc2cc(C)ccc2Cl)CC1`, the “potentiation ratio” value is 3.27 (inactive).
The figure for `FC(F)(F)COc1nc(N2CCCCC2)nc(N2CCNCC2)n1` is -6.59 (inactive); for `CCSc1nnc([C@H](Cc2c[nH]c3ccccc23)NC(=O)OC(C)(C)C)o1` it is 1.98 (inactive); for `COc1ccc(/C=C(\C#N)C(=O)N2CCOCC2)cc1Br` it is 2.26 (inactive).
As to `N#Cc1ccc(OCC(O)CN2CCN(c3ncc(C(F)(F)F)cc3Cl)CC2)cc1` (stereo not given), the “potentiation ratio” value was 5.52 (inactive).
The figure for `CCCC1=C(C(=O)OCC)C(c2cc(Cl)cc(OC)c2OCC(=O)OCC)NC(=O)N1` (stereo not given) is 20.9 (inactive); for `CCCCCc1ccc(OCCCC[n+]2ccccc2)c(CCCCC)c1` it is -3.2 (inactive).
Turning to `CC(C)(C)c1ccccc1OCCCCCn1ccnc1`, the “potentiation ratio” value is -9.25 (inactive).
As for `CCOC(=O)COc1cc(-n2c(=S)[nH]c3ccccc3c2=O)c(Cl)cc1Cl`, the “potentiation ratio” value is 4 (inactive).
As for `CCCCc1nc(N2CCOCC2)c(C#N)c2c1CCCC2`, the figure is -7.09 (inactive).
The figure for `CCN1CCN(c2ccc(NC(=O)CCc3c(C)nc4c(-c5ccc(F)cc5)c(C)nn4c3C)cc2)CC1` is 2.51 (inactive).
As for `CCOc1cc(/C=C(\C#N)C(=O)Nc2cccc(C(=O)O)c2)cc(Br)c1OC(=O)c1ccc(OC)cc1`, the figure is 3.71 (inactive); as for `COc1ccc(Cl)c2sc(N(CCN(C)C)C(=O)c3ccc4c(c3)OCCO4)nc12`, 7.42 (inactive); as for `CCCCN1C(=O)C(=O)N(CC(=O)Nc2cc(OCC)c(N3CCOCC3)cc2OCC)C1=O`, 2.29 (inactive).
With `CN(C)CCOc1ccc2ccccc2c1`, the “potentiation ratio” value was 8.55 (inactive).
On to `CCCn1c(NCc2cc(OC)ccc2OC)nc2ccccc21`, for which the “potentiation ratio” value is 0.73 (inactive).
Take `COC(=O)c1ccc(NC(=O)CCN2CCN(Cc3ccccc3)CC2)cc1`: the “potentiation ratio” value was -9.1 (inactive).
As for `Cn1c(=O)c2c(nc(SCCN3CCCCC3)n2Cc2ccccc2)n(C)c1=O`, the figure is -0.04 (inactive); as for `O=C(NCc1ccccc1Cl)/C(=C\c1cccnc1)NC(=O)c1ccccc1`, 0.4 (inactive); as for `COC(=O)[C@@]12CCCN1[C@H](c1ccc(-c3ccc(OC)cc3)cc1)[C@@H]1C(=O)N(C)C(=O)[C@@H]12`, 24 (inactive).
As for `COc1ccc(-c2cc(C(F)(F)F)nc(N3CCN(C)CC3)n2)cc1`, the figure is -24.6 (inactive).
The figure for `CCOc1ccc(NS(=O)(=O)c2ccc(NC(=S)NC(=O)CC(C)C)cc2)cc1` is 20.5 (inactive); for `CCCN(CCC)CCCNC(=O)c1cc2c(=O)n(C)c3ccccc3c2n1C` it is 4.98 (inactive); for `COc1ccc(CNCC(O)(c2ccccc2)c2ccccc2)cc1OC` it is -0.05 (inactive).
For `CCOc1cc2[nH]c(=S)n(C3CC3)c(=O)c2cc1OCC`, the “potentiation ratio” value was -18.4 (inactive).
As for `CCOC(=O)c1c(C(F)(F)C(F)(F)C(F)(F)C(F)(F)F)n[nH]c1C`, the figure is 4.8 (inactive).
On to `Cn1c(=O)cc(OCCCC(=O)NCCCN2CCN(Cc3ccccc3)CC2)c2ccccc21`, for which the “potentiation ratio” value was 6.03 (inactive).
As for `CC(=O)C1=C(O)C(=O)N(Cc2ccco2)C1c1ccc2c(c1)OCO2` (stereo not given), the figure is 2.43 (inactive).
For the compound `CCc1cc2c(SCC(=O)N(C)C3CCS(=O)(=O)C3)ncnc2s1` (stereo not given), the “potentiation ratio” value is 13 (inactive).
The figure for `OC(CNCC1CCCO1)Cn1c2ccc(Br)cc2c2cc(Br)ccc21` (stereo not given) is 3.56 (inactive); for `CCN1CCN(c2ccc(S(=O)(=O)N3CCCCC3)cc2NC(=O)c2cccc(F)c2)CC1` it is 2.18 (inactive).
`COC(=O)/C=C1\SC(=NC(=O)c2cccc(Cl)c2)NC1=O`: the “potentiation ratio” value was -0.84 (inactive).
The figure for `CCCc1ccc(OCc2ccc(C(=O)N3CCCC3)o2)cc1` is -1.63 (inactive); for `Cc1ccc(-c2csc3ncnc(NCCN4CCOCC4)c23)cc1` it is -0.74 (inactive); for `Cn1c(=O)n(CCCO)c(=O)c2c1nc1n2CCCN1Cc1ccccc1` it is 0.7 (inactive).
`O=C(NC1CC1)c1ccc2c(c1)N(Cc1ccc(Cl)cc1)CCS2`: the “potentiation ratio” value is 0.92 (inactive).
In the case of `O=C(COc1ccccc1-c1ccccc1)NCc1ccco1`, the “potentiation ratio” value was -3.85 (inactive).
As for `CCOc1ccc2nc(NCCNC(=O)C3CC3)c(C)cc2c1`, the figure is 1.74 (inactive).
